This passage reports growth results from PubChem BioAssay (NCI).

The structures appear in SMILES notation. About 83,000 compounds went through this panel and 20% of them were active in at least one assay; those are over-represented in the sample as a whole.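 48-hour exposure, single concentration, 96-well plates; percent growth endpoint where 0 means no net growth. Active: below 10.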 Unmarked numbers belong to inactive results. The source made the active and inactive calls.

Among the test systems are NCI-H23 lung; NCI-H226 lung; NCI-H322M lung; HOP-62 NSCLC; NCI-H460 lung; HOP-92 NSCLC; NCI-H522 lung; A549/ATCC NSCLC; 786-0 renal; COLO 205 colon; DU-145 prostate; K-562 leukemia; MALME-3M melanoma; MDA-MB-231 breast; RXF 393 renal; SF-268 CNS; SF-295 CNS; SF-539 CNS; UACC-257 melanoma; M14 melanoma.
Test in all cases: NCI-60 one-dose screen, 48 h (100 = growth as untreated, 0 = no growth, -100 = all killed)
Holding throughout (conditions): 10 µM unless noted

Turning to `CC(=O)Cc1nsc(NC(=O)c2ccoc2COc2ccccc2)n1`, the growth in the experiment with NCI-H23 lung was 95.2%; with NCI-H226 lung, 105%; with NCI-H322M lung it was 94.3%; in the experiment with HOP-62 NSCLC, 107%; in the experiment on NCI-H460 lung it was 107%; in the experiment on HOP-92 NSCLC, 90.1%. Moreover, the growth in the experiment on NCI-H522 lung was 94.1%; with A549/ATCC NSCLC it was 99.3%; with 786-0 renal, 98.7%; in the experiment with COLO 205 colon it was 121%; with DU-145 prostate, 106%; in the experiment with K-562 leukemia, 90.6%. Further, the growth in the experiment on MALME-3M melanoma was 96.8%; in the experiment on MDA-MB-231 breast, 95%; with RXF 393 renal, 113%; in the experiment on SF-268 CNS, 96.3%; in the experiment with SF-295 CNS, 98.6%; with SF-539 CNS it was 91.6%. For the same compound, the figures for the growth in the experiment on UACC-257 melanoma and with M14 melanoma were 93.2% and 95.4%, respectively.

On to `COC(=O)CNc1nc(N(C)O)nc(N(C)O)n1`, for which the growth in the experiment with NCI-H23 lung is 48.7%; in the experiment with NCI-H226 lung, 61.3%; in the experiment on NCI-H322M lung, 54.6%; with HOP-62 NSCLC, 34.2%; with NCI-H460 lung, 17.7%; in the experiment on HOP-92 NSCLC, 35.2%. The growth with NCI-H522 lung was 53.2%; in the experiment with A549/ATCC NSCLC, 46.5%; in the experiment on 786-0 renal, 25.9%; in the experiment on COLO 205 colon, 12.7%; in the experiment with DU-145 prostate it was 34.7%; with K-562 leukemia it was 35%. The growth with MALME-3M melanoma was 97.6%; in the experiment with MDA-MB-231 breast, 43%; in the experiment with RXF 393 renal it was 47.2%; in the experiment on SF-268 CNS it was 34.3%; with SF-295 CNS, 45.2%; in the experiment on SF-539 CNS, 47.5%. The growth in the experiment with UACC-257 melanoma was 76.9%; with M14 melanoma, 46%.

With `O=C(N/N=C/c1ccccc1SSc1ccccc1/C=N/NC(=O)c1ccccc1)c1ccccc1`, the growth in the experiment on NCI-H23 lung was 33.5%; in the experiment with NCI-H226 lung, 44.8%; in the experiment with NCI-H322M lung, 46.5%; in the experiment on HOP-62 NSCLC it was 20.2%; with NCI-H460 lung, 10% (active); with HOP-92 NSCLC, 59.6%. In addition, the growth in the experiment with NCI-H522 lung is 54%; with A549/ATCC NSCLC it was 49.6%; with 786-0 renal, 23.6%; in the experiment on COLO 205 colon it was 6.05% (active); in the experiment with DU-145 prostate, 35.3%; with K-562 leukemia, 18.3%. Also, the growth was 48.9% in the experiment on MALME-3M melanoma; 44.7% with MDA-MB-231 breast; 34.2% in the experiment on RXF 393 renal; 32% in the experiment with SF-268 CNS; 38.2% in the experiment on SF-295 CNS; 26.9% with SF-539 CNS. The values for the growth in the experiment with UACC-257 melanoma and in the experiment on M14 melanoma were 45.1% and 12.9%, respectively.

For `CC(=O)OC(C)COc1ccc(-c2ccccc2)cc1` (stereo not given), the growth in the experiment with NCI-H23 lung is 107%; in the experiment with NCI-H226 lung it was 106%; in the experiment with NCI-H322M lung, 121%; in the experiment on HOP-62 NSCLC, 102%; in the experiment with NCI-H460 lung it was 105%; in the experiment with HOP-92 NSCLC it was 89.9%. The growth in the experiment with NCI-H522 lung was 84.4%; in the experiment with A549/ATCC NSCLC it was 54.9%; with 786-0 renal, 93.4%; in the experiment on COLO 205 colon, 104%; in the experiment with DU-145 prostate, 101%; in the experiment on K-562 leukemia, 97.9%. Moreover, the growth with MALME-3M melanoma was 118%; in the experiment with MDA-MB-231 breast, 103%; in the experiment on RXF 393 renal it was 104%; in the experiment on SF-268 CNS, 96.1%; in the experiment on SF-295 CNS, 97.5%; in the experiment with SF-539 CNS it was 101%. For the same compound, the growth in the experiment on UACC-257 melanoma is 74.3%; in the experiment on M14 melanoma, 92.1%.

Regarding `C#CCN=C[C@]12CC[C@@H](C(=C)C)[C@@H]1[C@H]1CC[C@@H]3[C@@]4(C)CCC(=O)C(C)(C)[C@@H]4CC[C@@]3(C)[C@]1(C)CC2`, the growth in the experiment with NCI-H23 lung is 50.5%; in the experiment on NCI-H226 lung, 73.2%; in the experiment on NCI-H322M lung, 103%; with HOP-62 NSCLC, 88.8%; in the experiment on NCI-H460 lung, 70.8%; with HOP-92 NSCLC, 65.4%. Further, the growth in the experiment with NCI-H522 lung is 51%; with A549/ATCC NSCLC, 46.1%; with 786-0 renal it was 74.9%; in the experiment on COLO 205 colon, 65.8%; with DU-145 prostate, 67.9%; in the experiment with K-562 leukemia, 28.1%. In addition, the growth in the experiment with MALME-3M melanoma was 81.8%; with MDA-MB-231 breast, 83.8%; in the experiment on RXF 393 renal, 80.3%; in the experiment on SF-268 CNS, 71.3%; with SF-295 CNS, 68.5%; with SF-539 CNS, 80.2%. The growth in the experiment with UACC-257 melanoma was 55.6%; with M14 melanoma, 63.1%.

Consider `Cc1cc(N2CCOCC2)nc(N(CCCNc2ccnc3cc(Cl)ccc23)Cc2ccco2)n1`, for which the growth in the experiment with NCI-H23 lung was 35.3%; with NCI-H226 lung it was 74.7%; in the experiment with NCI-H322M lung, 28.7%; in the experiment with HOP-62 NSCLC, 12.9%; in the experiment with NCI-H460 lung it was 18.8%; in the experiment on HOP-92 NSCLC, 34%. Also, the growth was 40.2% in the experiment on NCI-H522 lung; 18.9% in the experiment with A549/ATCC NSCLC; 42.1% in the experiment on 786-0 renal; 3.4% (active) in the experiment on COLO 205 colon; 52.6% with DU-145 prostate; 4.98% (active) in the experiment on K-562 leukemia. Also, the growth was 53.6% in the experiment on MALME-3M melanoma; 19.6% in the experiment on MDA-MB-231 breast; 21.2% in the experiment on RXF 393 renal; 50.7% in the experiment with SF-268 CNS; 16.6% with SF-295 CNS; -2.57% (active) in the experiment on SF-539 CNS. Besides, the growth is 85% in the experiment on UACC-257 melanoma and -3.48% (active) with M14 melanoma.

As for `O=C1c2ccccc2NC(c2cn(-c3ccccc3)nc2-c2cccnc2)N1Cc1ccccc1` (stereo not given), the growth is 92.3% with NCI-H23 lung; 109% in the experiment on NCI-H226 lung; 93% in the experiment with NCI-H322M lung; 111% in the experiment with HOP-62 NSCLC; 108% in the experiment with NCI-H460 lung; 93.4% in the experiment with HOP-92 NSCLC. In addition, the growth is 78.4% with NCI-H522 lung; 102% with A549/ATCC NSCLC; 89.9% with 786-0 renal; 121% in the experiment on COLO 205 colon; 101% in the experiment on DU-145 prostate; 96.8% in the experiment on K-562 leukemia. In addition, the growth was 119% with MALME-3M melanoma; 94.3% with MDA-MB-231 breast; 97.6% with RXF 393 renal; 84.8% in the experiment on SF-268 CNS; 92% in the experiment on SF-295 CNS; 95.6% with SF-539 CNS. Besides, the growth in the experiment on UACC-257 melanoma is 123%; in the experiment with M14 melanoma, 106%.
